Out of some 2,400 compounds screened, about 1,400 (58%) were called active.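 The calls were made as follows: active = inhibition of 30% or more at any tested dose; inconclusive = primary hits over the limit that were never retested; inactive = the rest.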 So high a share suggests a set chosen from earlier hits. The list shows a part of the results.
Assay: coupled detection enzyme interference, dose response, artefact control for MgcRacGAP inhibitor project, biochemical, coupled enzyme counter-screen (AID 624351);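 also: signal is the ADP detection kit reading of free GDP without any GAP enzyme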
Settings: ADP Hunter coupled enzyme counter-screen, fluorescence, no MgcRacGAP; series mostly up to 80 µM

| SMILES | IC50 |
| --- | --- |
| CC(C)NCC#CCOc1ccc(Cl)cc1 | inactive |
| O=c1c(O)c(-c2ccc(O)cc2)oc2cc(O)cc(O)c12 | 34.5 µM (active) |
| Oc1ccc(Cl)cc1N=Cc1sc2ccccc2c1Cl | 21.4 µM (active) |
| Cc1c(O)ccc(NC(=O)/C=C/c2ccccc2)c1C | 37.7 µM (active) |
| Cc1cc(C(=O)NNC(=O)/C=C/c2ccco2)c(C)o1 | inactive |
| Nc1ccc(N2CCOCC2)c(Cl)c1 | 51.3 µM (active) |
| CCOc1cc(/C=C2\SC(N3CCCC(C)C3)=NC2=O)ccc1O (centres undefined) | 33.4 µM (active) |
| CCOC(=O)c1oc2cc(O)cc(C)c2c1C | 54.1 µM (active) |
| Cc1ccc(C)c(OCCCCN2CCCCC2)c1 | inactive |
| COc1cc(/C=C/C(=O)OCC(=O)N2CCN(C(=O)c3ccco3)CC2)ccc1O | 33.8 µM (active) |
| CCN(C=NC1=NN(c2cccc(C(F)(F)F)c2)CC1)CC | 33 µM (active) |
| C/C=C(\C)CN1CCN(c2ccc(C)cc2)CC1 | inactive |
| O=C(O)c1ccc(-c2ccc(/C=c3/sc4nc5ccccc5n4c3=O)o2)cc1Cl | inactive |
| COc1cc(OC)cc(C(=O)N2CCN(Cc3ccc4c(c3)OCO4)CC2)c1 | inactive |
| Cc1c(Cl)cccc1Nc1n[nH]c(=S)s1 | 78.7 µM (active) |
| C=C(CN(C)C)C(=O)c1ccc(OC2OC(COC(C)=O)C(OC(C)=O)C(OC(C)=O)C2OC(C)=O)cc1 (centres undefined) | inactive |
| C=CCc1cc(Cl)ccc1OCCNCCN1CCOCC1 | inactive |
| COc1cc(/C=N/NC(=O)c2nc(-c3ccccc3)n(-c3ccccc3)n2)ccc1O | 41.9 µM (active) |
| O=C1C=C(Nc2ccc(O)cc2)C(=O)c2ccccc21 | 24.7 µM (active) |
| COc1ccc(N=C2NC(=O)/C(=C/c3ccc(O)c(OC)c3)S2)cc1 | 24.1 µM (active) |
| COc1c(-c2ccc(O)c(O)c2)oc2cc(O)cc(O)c2c1=O | 34 µM (active) |
| Cc1c(O)ccc2c3c(c(=O)oc12)CCCC3 | 23.7 µM (active) |
| OCCN1CCN(CC(O)COC(c2ccc(F)cc2)c2ccc(F)cc2)CC1 (centres undefined) | inactive |

| SMILES | IC50 |
| --- | --- |
| Cc1c(O)ccc(/C(Cc2ccc3ccccc3n2)=N\O)c1O | 76.5 µM (active) |
| COc1cc(/C=N/Nc2nc3ccccc3s2)ccc1O | 67.7 µM (active) |
| CC(C)c1ccc(/C=N/N2CCCCC2)cc1 | inactive |
| COc1cc(/C=N/NC(=S)Nc2cccc(C(=O)O)c2)ccc1O | 46.3 µM (active) |
| CC(=O)c1c(Nc2ccc3c(c2)OCCO3)oc(C)cc1=O | 77.3 µM (active) |
| O=C(CN1CCN(c2ccccn2)CC1)Nc1ccc(F)cc1 | inactive |
| C[C@@H]1O[C@@H](OC[C@H]2O[C@@H](Oc3cc(O)c4c(=O)cc(-c5ccc(O)c(O)c5)oc4c3)[C@H](O)[C@@H](O)[C@@H]2O)[C@H](O)[C@H](O)[C@H]1O | 46 µM (active) |
| O=C(Nc1ccc(O)cc1)C1CC=CCC1 (centres undefined) | 64.6 µM (active) |
| COc1cc(/C=N/NC2=NCCCCC2)ccc1O | 27.6 µM (active) |
| CCN(CC)S(=O)(=O)c1cccc(NC(=O)CNC2CCCCCC2)c1 | inactive |
| Cc1cc(C)c(OCCCCN(C)Cc2ccccc2)c(C)c1 | inactive |
| COc1cc(/C=N/NC(=S)NC2CC3CCC2C3)ccc1O (centres undefined) | 55.3 µM (active) |
| CN(C)c1ccc(C=Cc2cnccn2)cc1 | 53 µM (active) |
| Cc1ccc(Nc2ccc(N)cc2S(=O)(=O)O)cc1 | 40.2 µM (active) |
| COc1cc(/C=C2\SC(=Nc3ccccc3)NC2=O)cc(Cl)c1O | 82 µM (active) |
| COc1ccccc1CN1CCN(Cc2cc(OC)c(OC)cc2OC)CC1 | inactive |
| Cc1cccn2c(CNC3CCCc4ccccc43)c(C(=O)N3CCCCC3)nc12 (centres undefined) | inactive |
| O=C(NCc1ccco1)c1sc(=S)n2c1[nH]c(=O)c1ccccc12 | inactive |
| CC1=NN(c2ccc(Cl)c(C(=O)O)c2)C(=O)/C1=C/c1ccc(-c2ccccc2[N+](=O)[O-])o1 | inactive |
| COc1cc(/C=N/NC(=O)CNC(=O)c2ccc3c(c2)OCCO3)ccc1O | 58.4 µM (active) |
| COc1cc(/C=N/NC(=O)c2[nH]nc3c2CCc2ccccc2-3)ccc1O | 56.5 µM (active) |
| CN(C)c1ccc(N/C=C/C(=O)C(C)(C)C)cc1 | 7.04 µM (active) |
| CCN(c1ccccc1)S(=O)(=O)c1ccc(OC)c(NC(=O)CNCCc2ccccc2)c1 | inactive |

| SMILES | IC50 |
| --- | --- |
| O=C(Oc1ccc(N(C(=O)c2ccncc2)S(=O)(=O)c2cccs2)cc1)c1ccncc1 | inactive |
| O=C(O)CCCn1c(=S)[nH]c2c(sc3ccc([N+](=O)[O-])cc32)c1=O | 30.5 µM (active) |
| FC(F)(F)c1cccc(N2CCC(N=CN3CCCCCC3)=N2)c1 | 50 µM (active) |
| Cc1cc2[nH]c3c4ccccc4nc(C)c3c2cc1C | inactive |
| COc1cc(/C=N/Nc2cccc3cccnc23)cc(OC)c1O | inactive |
| Oc1ccc2c(ccc3[nH]cnc32)c1 | 42.6 µM (active) |
| Nc1ccc2nc(-c3ccc(Cl)cc3)[nH]c2c1 | 67.3 µM (active) |
| CCN(CC)c1ccc(Nc2nc(Cl)ncc2Br)cc1 | 49.4 µM (active) |
| COc1ccc(-n2sc3ccc(F)cc3c2=O)cc1 | inactive |
| O=[N+]([O-])c1cccc(S(=O)(=O)N/N=C/c2ccc(O)cc2)c1 | 45.2 µM (active) |
| COC(=O)C1=C(O)/C(=C\c2ccc(O)c(OC)c2)N=C1C | 20 µM (active) |
| O=S(=O)(c1ccc(Cl)c(NC(=S)N/N=C/c2ccc(O)cc2)c1)N1CCOCC1 | 48.7 µM (active) |
| O=C(NC(NC(=S)Nc1ccc(Cl)c(Cl)c1)C(Cl)(Cl)Cl)c1ccco1 (centres undefined) | inactive |
| COc1ccc2c(c1)-c1nc(/N=C/c3ccccc3O)sc1CC2 | 32.7 µM (active) |
| Cc1nc2ccc(C(=O)Nc3ccc(N(C)C)cc3)cc2s1 | 58.9 µM (active) |
| Oc1ccc(-c2csc(Nc3ccccn3)n2)c(O)c1 | 63.3 µM (active) |
| CC(=O)Nc1ccc(N=Nc2ccc(O)cc2)cc1 | 24.5 µM (active) |
| O=C(c1ccc(F)cc1)N1CCN(C2CCCCC2)CC1 | inactive |
| Cc1cc(Cl)cc(C)c1OCCOCCNCc1ccccc1 | inactive |
| COc1cc(CNCc2cc(OC)c(OC)c(OC)c2)cc(OC)c1 | inactive |
| Cc1ccc2nc(/N=C(\N)NC(=O)N3c4ccccc4Sc4ccccc43)nc(C)c2c1 | inactive |
| COc1cc(/C=C2\SC(N3CCC(C)CC3)=NC2=O)ccc1O | 19.1 µM (active) |
| O=C1C=CC2(O[C@H](c3ccccc3)[C@@H](c3ccccc3)O2)[C@H](Sc2ccccc2O)C1 | inactive |
